For the assay, the system named is Aedes aegypti larvae. Nature of the assay: larval motility relative to same well at 0 h (fraction); higher = more motile (less active compound), active = 0.4 or less. Particulars: 10 µM. In a few lines: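 Relative motility is the score of a well divided by its own score at the first recording. Movies were made with INVAPP at 0, 2 and 24 h, each having 200 frames at 100 ms intervals. Larvae of Aedes aegypti, from 18–24 h hatches in pond salt solution with yeast at 25 °C, sat at about 10 per well (100 µL) in 96-well plates with compounds at 10 µM and 1% v/v DMSO. Solvent and larvicide control wells were included on every plate, and values are medians of three independent larval batches.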

Unmarked numbers belong to inactive results.

As for `COc1cc(NCc2ccc3nc(N)nc(N)c3c2C)cc(OC)c1OC`, the larval motility by setting is: (2 h) 0.5; (24 h) 0.356 (active).

Take `O=C(Nc1ccccc1)N(Cc1cc(Br)ccc1O)c1ccc(F)cc1`: the larval motility (2 h) is 0.646 and the larval motility (24 h) is 1.02.

Take `COc1ccc(OCc2ccc(COc3c(Cl)cccc3Cl)cc2)c(Cl)c1`: the larval motility is, setting by setting: (2 h) 1.19; (24 h) 1.03.

`CC(C)(C)c1cc(CCC(=O)N2CCC2)cc(C(C)(C)C)c1O`: the larval motility was 0.769 (2 h) and 0.774 (24 h).

With `O=C(CC1Sc2ncnn2C1=O)Nc1ccc(Br)cc1` (stereo not drawn), the larval motility runs as follows: (2 h) 0.859; (24 h) 0.722.

In the case of `COc1cc(Cc2cc(N)nc(N)n2)cc(OC)c1OC`, the larval motility runs as follows: (2 h) 0.774; (24 h) 1.44.

Take `Cc1cc(C2CCCCC2)n(O)c(=O)c1`: the larval motility by setting is: (2 h) 0.66; (24 h) 1.09.

Turning to `OC1O[C@H](CSc2ccc(F)cc2)[C@@H](O)[C@H]1O` (stereo partly drawn), the larval motility runs as follows: (2 h) 1.09; (24 h) 1.32.

Take `C[C@@H](O)[C@H](N)C(=O)NS(=O)(=O)c1cccc(-c2ccc3[nH]ncc3c2)c1`: the larval motility (2 h) is 0.665 and the larval motility (24 h) was 0.913.

For `CCOC(=O)Nc1cc(NC(C)CC(C)CN(CC)CC)c2nc(-c3ccccc3)c(-c3ccccc3)nc2n1` (stereo not drawn), the larval motility reads like this: (2 h) 0.848; (24 h) 1.04.

Take `O=C(Nc1nnc(-c2ccc(Cl)cc2)o1)c1nc2ccccc2s1`: the larval motility reads like this: (2 h) 0.919; (24 h) 1.05.

For the compound `O=C(O)c1ccc(-c2ccc(O[C@H]3O[C@H](CO)[C@@H](O)[C@H](O)[C@@H]3O)cc2)cc1`, the larval motility is 0.798 (2 h) and 1.22 (24 h).

For `COc1ccc2sc3c(c2c1)NC(C)CNC3=O` (stereo not drawn), the larval motility by setting is: (2 h) 0.748; (24 h) 0.959.

For `O=C1[C@H](CC[C@H](O)c2ccc(F)cc2)[C@@H](c2ccc(O)cc2)N1c1ccc(F)cc1`, the larval motility by setting is: (2 h) 0.873; (24 h) 1.08.

Consider `Cn1c2ccccc2c(=O)c2c(O)cccc21`, for which the larval motility reads like this: (2 h) 1.15; (24 h) 1.13.

For the compound `CCOC(=O)N[C@@H]1CC[C@@H]2[C@@H](C1)C[C@H]1C(=O)O[C@H](C)[C@H]1[C@H]2/C=C/c1ccc(-c2cccc(F)c2)cn1`, the larval motility reads like this: (2 h) 1.18; (24 h) 0.624.

In the case of `CCc1nc(N)nc(N)c1C#CC(C)c1cc(OC)cc(-c2ccncc2)c1` (stereo not drawn), the larval motility is 0.87 (2 h) and 0.417 (24 h).

For the compound `CN1c2ccc(Cl)cc2N(c2ccccc2)C(=O)c2cn(Cc3ccc(CN4CCOCC4)cc3)nc21`, the larval motility reads like this: (2 h) 0.674; (24 h) 0.985.

In the case of `CCOc1ccc(C(=O)NCCc2ccccc2)cc1`, the larval motility (2 h) is 1.05 and the larval motility (24 h) is 0.979.

Consider `O=S(=O)(Nc1ccc(O)cc1)c1cccc2cccnc12`, for which the larval motility (2 h) is 1.06 and the larval motility (24 h) is 0.629.

As for `O=C(c1cc(O)nc2ccccc12)N1CCN(c2ccccc2)CC1`, the larval motility is 0.848 (2 h) and 0.897 (24 h).

Take `COc1cccc(N2CCN(C3=Nc4c(F)cccc4[C@H](CC(=O)O)N3c3cc(C(F)(F)F)ccc3OC)CC2)c1`: the larval motility is 1.02 (2 h) and 1.01 (24 h).

As to `CC(=O)Nc1cc(NS(=O)(=O)c2ccc(Cl)cc2)cc2c(Cl)n[nH]c12`, the larval motility runs as follows: (2 h) 0.744; (24 h) 0.752.

Turning to `Clc1cccc(-c2nnc(-c3ccccc3)o2)c1`, the larval motility is 0.402 (2 h) and 0.691 (24 h).

As to `CCCCc1ccc(-c2nc(C)c(C(=O)OC)s2)cc1`, the larval motility (2 h) is 1.33 and the larval motility (24 h) is 0.97.

Consider `Oc1ccc(NCc2ccccc2OCc2ccccc2)cc1`, for which the larval motility is 0.844 (2 h) and 1.62 (24 h).

In the case of `Oc1c(C(Nc2nc3ccccc3s2)c2ccc(OC(F)F)cc2)ccc2cccnc12` (stereo not drawn), the larval motility was 0.53 (2 h) and 1.26 (24 h).

Take `COc1ccc2cc3[n+](cc2c1OCCN(CCn1cncn1)Cc1ccc(F)cc1F)CCc1cc2c(cc1-3)OCO2`: the larval motility (2 h) is 0.821 and the larval motility (24 h) is 0.778.

With `OC[C@@H]1CC[C@H](n2cnc3c(O)ncnc32)O1`, the larval motility runs as follows: (2 h) 1.15; (24 h) 0.963.

Take `COC(=O)Nc1nc2cc(S(=O)c3ccccc3)ccc2[nH]1` (stereo not drawn): the larval motility (2 h) was 0.769 and the larval motility (24 h) was 0.934.

In the case of `Nc1ccc(-c2nc3cc(C(F)(F)F)ccc3n2C23CC4CC(CC(C4)C2)C3)cc1`, the larval motility was 1.1 (2 h) and 1.22 (24 h).

Consider `Nc1nc(Nc2ccc3nc(-c4ccc(F)cc4)cc(N)c3c2)cc(-c2ccccc2)n1`, for which the larval motility (2 h) is 0.547 and the larval motility (24 h) was 0.261 (active).

As for `NC(=O)c1ccccc1NC(=O)c1ccc(C(=O)Nc2ccccc2C(N)=O)cc1`, the larval motility (2 h) was 0.724 and the larval motility (24 h) was 0.755.

On to `C[C@@H](NC(=O)c1ccccc1-c1ccccc1)B(O)O`, for which the larval motility was 0.616 (2 h) and 0.615 (24 h).

Take `Cc1cc(O)c2c(c1)C(=O)c1c(I)c(O)c(I)c(O)c1C2=O`: the larval motility runs as follows: (2 h) 0.851; (24 h) 1.08.

On to `Cc1[nH]c2ccccc2c1CCNCc1ccc(/C=C/C(=O)NO)cc1`, for which the larval motility reads like this: (2 h) 1.05; (24 h) 1.18.

As to `COc1ccc(NC(=O)CC2Sc3ncnn3C2=O)cc1` (stereo not drawn), the larval motility (2 h) is 0.728 and the larval motility (24 h) is 0.333 (active).

As for `CC1(C)[C@H](C(=O)O)N2C(=O)C[C@H]2S1(=O)=O`, the larval motility (2 h) is 0.965 and the larval motility (24 h) was 1.35.

On to `O=C(Nc1ccc(Cl)c(C(F)(F)F)c1)C(CCCl)C(=O)Nc1ccc(Cl)c(C(F)(F)F)c1`, for which the larval motility reads like this: (2 h) 0.848; (24 h) 0.397 (active).

`Oc1ccc2[nH]c(-c3ccccc3)nc2c1`: the larval motility reads like this: (2 h) 0.633; (24 h) 0.514.

Turning to `CONC(=N)c1ccc(-c2ccc(-c3ccc(C(=N)NOC)cc3)o2)cc1`, the larval motility runs as follows: (2 h) 0.699; (24 h) 2.2.

As for `CCO/N=C/c1ccc(OCCCCN2CCN(c3ccncc3)C2=O)cc1`, the larval motility runs as follows: (2 h) 1.36; (24 h) 1.3.

On to `COc1ccc(NS(=O)(=O)c2ccc(Cl)s2)cn1`, for which the larval motility reads like this: (2 h) 0.931; (24 h) 1.43.

In the case of `NC(=O)[C@@H]1CC[C@@H]2CN1C(=O)N2OS(=O)(=O)O`, the larval motility is 1.06 (2 h) and 1.3 (24 h).

As for `N#C/C(=C1/SC[C@H](c2ccc(Cl)cc2Cl)S1)n1ccnc1`, the larval motility is 0.983 (2 h) and 1 (24 h).

With `COc1cc(Cc2cnc(N)nc2N)cc(OC)c1OC`, the larval motility is 0.864 (2 h) and 0.829 (24 h).

Take `Nc1nc(F)nc2c1ncn2[C@H]1O[C@@H](CO)[C@H](O)[C@@H]1O`: the larval motility (2 h) is 0.949 and the larval motility (24 h) is 0.854.

On to `CC(C)=CCC/C(C)=C/CNCCNC1C2CC3CC(C2)CC1C3` (stereo not drawn), for which the larval motility was 0.85 (2 h) and 0.924 (24 h).

As to `Cc1ccc(C)c(OCCCCCCN2C[C@H](O)[C@@H](O)[C@H](O)[C@H]2CO)c1`, the larval motility by setting is: (2 h) 0.635; (24 h) 0.552.

On to `CC(C)CCN1C(=O)C(C2=NS(=O)(=O)c3cc(NS(C)(=O)=O)ccc3N2)=C(O)[C@@H]2[C@H]3CC[C@H](C3)[C@@H]21`, for which the larval motility (2 h) is 0.853 and the larval motility (24 h) is 0.888.

As for `O=C(Nc1ccccc1C(=O)O)c1cccc(Oc2ccccc2)c1`, the larval motility (2 h) was 0.522 and the larval motility (24 h) is 1.44.

As for `Clc1ccc(Cn2c(CN3CCCC3)nc3ccccc32)cc1`, the larval motility reads like this: (2 h) 1.09; (24 h) 1.28.

As to `COc1c(F)c(F)cc2c(=O)c(C(=O)O)cn(C3CC3)c12`, the larval motility was 0.765 (2 h) and 1.08 (24 h).

In the case of `O=C(Cc1ccccc1F)Nc1nc2ccccc2[nH]1`, the larval motility reads like this: (2 h) 0.888; (24 h) 0.669.

These data come from the supplement of paper PMC8540655.
